The whole screen tested about 99,000 compounds, of which about 390 (0.39%) were called active. The sample as a whole holds a higher share of actives than the screen did. Unmarked numbers belong to inactive results. Cut-off read from the data, not from the text of the source: active = TR-FRET ratio above about 2000; inactive = the rest.

The assay is described as follows: signal artefacts in PPARgamma/SRC-3 readout – biochemical, TR-FRET ratio, artefact control for PPARgamma SRC-3 recruitment agonists (AID 1048). The following applies: TR-FRET artefact counter-screen, PPARgamma/SRC-3 format; at 8 µM; hits give high values. (In TR-FRET formats the signal depends on donor and acceptor labels being close together.)
For `CCOc1ccc(NC(=O)c2cc(C)nc3ccccc23)cc1`, the TR-FRET ratio is 1470.
Next, `O=C(CCCn1c(=O)c2sccc2n(CC(=O)NCC2CCCO2)c1=O)NCc1ccco1` (stereo not drawn): 1480.
Next, `COc1ccc(/C=N/NC(=O)c2ccccc2)cc1OS(=O)(=O)c1ccccc1`: 1630; `O=C(NCc1ccc(F)cc1)C(c1ccccc1)N(C(=O)c1csnn1)C1CC1` (stereo not drawn): 1460; `CN(CC(=O)N1CCN(c2ccccc2)CC1)S(=O)(=O)c1cccs1`: 1700.
Next, `CC1(C)CC(=O)C(C2c3ccccc3S(=O)(=O)c3ccccc32)C(=O)C1`: 1570; `Cc1ccc(S(=O)(=O)N2CCOCC2)cc1NC(=O)CSc1nnc(N)s1`: 1740.
For the molecule `O=C(CCc1ccccc1)Nc1ccc(NC(=O)C2CCCCC2)nc1`, the TR-FRET ratio is 1430.
Next, `C/C(CC(=O)N1CCN(C=O)CC1)=N\NC(=O)c1ccc(Br)cc1`: 1640; `Cc1cccc(OCc2ccc(C(=O)Nc3ccc(F)cc3)cc2)c1`: 1440.
In the case of `COc1ccc(CCNC(=O)COC(=O)C2CCCCC2)cc1` it was 1330; in that of `Cc1ccc(S(=O)(=O)N(C)c2ccc(OCC(=O)NC3=NCCS3)cc2)cc1`, 1460.
Next, `Cc1ccc(NC(=O)NNC(=O)c2sccc2-n2cccc2)cc1`: 1310; `CC1Cc2ccccc2N1C(=O)CSc1nnc(C2CC2)n1C` (stereo not drawn): 1630.
In the case of `C/C(N)=C(/C#N)C(=O)COC(=O)c1cc(-c2ccccc2)nc2ccc(Br)cc12`, the TR-FRET ratio was 1450.
In the case of `CC1COc2ccccc2N1C(=O)c1cccnc1Cl` (stereo not drawn) it was 1670; in that of `O=C(O)CCN(Cc1ccccc1)S(=O)(=O)c1c(Cl)cccc1Cl`, 1570.
Consider `CN1CCN(c2ccc(S(=O)(=O)N3CCCCC3)cc2NC(=O)Cc2ccccc2F)CC1`, for which the TR-FRET ratio is 1600.
For `CC(C)(C)NC(=O)CN1CCC(NC(=O)C23CC4CC(CC(C4)C2)C3)CC1`, the TR-FRET ratio is 1580.
Next, `C(=N/Nc1cc(N2CCOCC2)nc(N2CCOCC2)n1)/c1ccccc1`: 1290; `S=c1[nH]nc(COc2ccccc2)n1-c1ccccc1`: 1490.
In the case of `CCOC(=O)c1c(NC(=O)CSc2cn(CC)c3ccccc23)sc2c1CCC2`, the TR-FRET ratio was 1590.
As for `O=C(O)Cc1sc(-c2ccccc2)nc1-c1cccs1`, the TR-FRET ratio is 2530 (active).
In the case of `COCCn1c(=O)[nH]c(=O)c2cc(C(=O)c3cc(OC)ccc3O)cnc21` it was 1460; in that of `CCn1ccnc1CN(C)Cc1nc(-c2ccc3c(c2)OCO3)no1`, 1670.
On to `CCN(C(=O)COC(=O)/C=C/c1nc2ccccc2s1)C1CCS(=O)(=O)C1` (stereo not drawn), for which the TR-FRET ratio was 1560.
In the case of `CN1CCC(=NNC(=O)CN(c2cccc(Cl)c2)S(C)(=O)=O)CC1` it was 1650; in that of `COc1ccc2c(CC(=O)OCC(=O)Nc3ccccc3[N+](=O)[O-])coc2c1`, 1720.
In the case of `CC(=O)c1cccc(CN2CCC(CO)(Cc3ccccc3)CC2)c1` it was 1520.
In the case of `CC(C)CNC(=O)C(=O)Nc1ccc(N(C)C)cc1` it was 1510; in that of `COc1ccc2cc(CCl)c(Cl)nc2c1`, 1710; in that of `NC(=O)C[C@@H]1NC(=O)CNC(=O)c2cc([N+](=O)[O-])cc(I)c2NCCC(C(N)=O)NC1=O` (stereo partly drawn), 1320.
On to `CCc1cc(CNC(=O)CC2C(=O)NCCN2CC2CCCCC2)on1` (stereo not drawn), for which the TR-FRET ratio was 1630.
Next, `CCN(CC)c1ccc(C(=O)N/N=C/c2ccc(N3CCOCC3)cc2)cc1`: 1580; `CCOC(=O)c1ccc(NC(=O)c2cc(=O)[nH]c3ccccc23)cc1`: 1550.
Consider `COc1ccc(C)cc1NC(=O)Nc1ccccc1SC`, for which the TR-FRET ratio was 1480.
Next, `COc1ccc(CC(NC(C)=O)C(=O)NC2CCN(C(=O)C3CC3)CC2)cc1OC` (stereo not drawn): 1430.
Next, `Cc1cc(C(=O)CC#N)c(C)n1-c1c(C)n(C)n(-c2ccccc2)c1=O`: 1450; `COc1ccc(CN2CCCC(CNC(=O)c3ccc(F)cc3)C2)cc1OC` (stereo not drawn): 1700.
Next, `CCOC(=O)N1CCN(C(=O)Cn2cnc3ccccc3c2=O)CC1`: 1650.
`Cc1ccc(OCC(=O)NNC(=S)NCc2ccccc2)cc1`: the TR-FRET ratio was 1530.
In the case of `O=C(CCN1CCCCC1)N=Nc1c(O)[nH]c2ccccc12` it was 1900.
With `OCCC1CN(Cc2cnc(-c3ccccc3)s2)CCN1CCc1ccccc1` (stereo not drawn), the TR-FRET ratio was 1800.
In the case of `Cc1ccc2nc(-c3cccc(Br)c3)cc(C(=O)Nn3cnnc3)c2c1` it was 1410.
As for `C=CCn1c(CNC(=O)c2ccco2)nnc1SCC(=O)c1ccc(OC)cc1`, the TR-FRET ratio was 1770.
In the case of `Cc1nc(N2CCOCC2)c2c(C)c(C(=O)Nc3ccc(C(F)(F)F)cc3)sc2n1` it was 1750; in that of `O=S(=O)(NC1CC1)c1ccc2c3c(cccc13)CC2`, 1560.
Next, `O=C(c1ccccc1Cl)N(Cc1ccccc1F)N1C(=O)CCCC1=O`: 1570; `CC(=O)c1ccc(S(=O)(=O)Nc2ccc(C(=O)NCC(c3ccccc3)N(C)C)cc2)cc1` (stereo not drawn): 1580; `CCOC(=O)c1c(NC(=O)CNC2CCCc3ccccc32)sc(C(N)=O)c1C` (stereo not drawn): 2120 (active).
Next, `CCc1nnc(NC(=O)CSc2nnnn2-c2cccc(C(C)=O)c2)s1`: 1550; `Cc1c(C(=O)Nc2ccccc2)sc2nc3n(c(=O)c12)CCCCC3`: 1500; `CC(=O)c1ccc(NC(=S)N(Cc2ccccc2)C(C)C2CC2)cc1` (stereo not drawn): 1760.
As to `CCN(CC)CCNc1nc(-c2ccc(OC(F)F)cc2)c(C)s1`, the TR-FRET ratio was 1480.
In the case of `CCc1ccc(NC(=O)CC2C(=O)NCCN2C(=S)Nc2ccccc2)cc1` (stereo not drawn) it was 1500; in that of `CCOc1ccc(N2C(=O)CN(c3cccc4ccccc34)C2=S)cc1`, 1810; in that of `CCOc1ccc(NC(=O)CSc2nc3ccccc3c(=O)n2Cc2cccs2)cc1`, 1640.
For the molecule `Cc1nc(N2CCN(c3ccccn3)CC2)c2c(C)c(C(=O)Nc3ccc(F)cc3)sc2n1`, the TR-FRET ratio is 1960.
On to `Cc1ccc(C(=O)OC(C)CN2CCOCC2)cc1` (stereo not drawn), for which the TR-FRET ratio is 1500.
Consider `CCCOc1ccc(N/C=C/C(=O)C(C)(C)C)cc1`, for which the TR-FRET ratio was 1370.
As for `C/C(N)=C(/C#N)C(=O)COC(=O)CNS(=O)(=O)c1ccc(C)cc1`, the TR-FRET ratio was 1640.
Next, `CCOC(=O)c1c(NC(=S)Nc2ccccc2C)sc2c1CCC2`: 1790.
Next, `COCCCNc1nc2c(-c3cccc(C(F)(F)F)c3)nnn2c2ccccc12`: 2690 (active); `O=S1(=O)CC/C(=N\Nc2ccc(F)cc2)c2ccsc21`: 1680; `COc1ccc(N2CCN(C(=O)CNS(=O)(=O)c3ccc(C)c(C)c3)CC2)cc1`: 1450.
Next, `Cc1cc(C2=NNC(=Nc3ccc(S(=O)(=O)N4CCOCC4)cc3)SC2)c(C)n1CC1CCCO1` (stereo not drawn): 1650; `O=C(NNC(=O)c1cc2c(s1)CCCC2)c1ccccc1`: 1550; `CC(C)NC(=O)c1ccc(Cl)cc1Cl`: 1730.
As for `Cc1ccc(C(=O)N/C(=C/c2cccs2)C(=O)NCC2CCCO2)cc1` (stereo not drawn), the TR-FRET ratio is 1510.
In the case of `COc1ccc(C(=O)CSc2nnc(-c3ccco3)o2)cc1` it was 1800; in that of `O=C(O)Cc1sc(-c2ccc(C(=O)O)cc2)nc1-c1ccccc1`, 1690.
In the case of `CCC(C)N(C(=O)COC(=O)C1C(C(=O)OC)=C(C)NC(C)=C1C(=O)OC)C1CCS(=O)(=O)C1` (stereo not drawn) it was 1620; in that of `O=C(COC(=O)c1ccccc1F)Nc1cc(S(=O)(=O)N2CCOCC2)ccc1N1CCCC1`, 1600; in that of `Cc1nc(N2CCC(C)CC2)c2c(C)c(C(=O)Nc3cc(F)ccc3C)sc2n1`, 2360 (active).
Regarding `COc1ccc(S(=O)(=O)Nc2cccnc2)c(Cl)c1Cl`, the TR-FRET ratio was 1690.
With `CCCCN(C(=O)c1ccc(OC(F)(F)F)cc1)c1c(N)n(CCC)c(=O)[nH]c1=O`, the TR-FRET ratio is 1550.
In the case of `Cc1ccc(-c2cc(C(=O)NCc3cn(C)nc3C)c3cc(Br)ccc3n2)cc1` it was 3150 (active); in that of `CCn1nc(C)cc1C(=O)N1CCCC(C(=O)c2cccc(OC)c2)C1` (stereo not drawn), 1380.
In the case of `CC(C)(C)C1CCC(C(=O)Nc2cccnc2)CC1` (stereo not drawn) it was 1510.
Next, `CC(C)c1nc(CNC(=O)CC2C(=O)NCCN2Cc2ccoc2)cs1` (stereo not drawn): 1610.
Regarding `COc1cc(C(=O)Nc2cc(C(F)(F)F)ccc2N2CCOCC2)ccc1O`, the TR-FRET ratio is 1560.
`CC(Sc1cccc[n+]1[O-])C(=O)Nc1cccc(S(=O)(=O)N2CCOCC2)c1` (stereo not drawn): the TR-FRET ratio is 1620.
On to `COc1cccc(OC)c1C(=O)NC(=S)Nc1ccc(N2CCOCC2)c(Cl)c1`, for which the TR-FRET ratio was 1350.
Next, `Cc1ccccc1-c1n[nH]c(=S)n1C`: 1470; `CC(NC(=O)COC(=O)c1ccc(Cl)cc1O)c1ccc(F)cc1` (stereo not drawn): 1480; `CCOC(=O)N/N=C/c1cccnc1`: 1540.
In the case of `COc1ccc(C(=O)Nc2ccc(NC(=O)C(C)C)nc2)cc1` it was 1500; in that of `CCOc1ccc(CCNC(=O)CSc2cc(=O)n(C)c3ccc(Cl)cc23)cc1OCC`, 1800; in that of `CCSc1nc(C)c(CCOc2cccc(C)c2)c(=O)[nH]1`, 1860.
Next, `O=C(Nc1ccncc1)c1cc(-c2ccccn2)nc2ccc(Br)cc12`: 1720.
For the molecule `O=C(Nc1ccc(NC(=O)c2ccco2)c(Cl)c1)c1cccc([N+](=O)[O-])c1`, the TR-FRET ratio was 1700.
In the case of `O=C(CCc1ccccc1)Nc1nn[nH]n1` it was 1720; in that of `CN(C)c1ccc(N/C=C/C(=O)C(F)(F)F)cc1`, 2070 (active).
